# Fewer than 10 of roughly 69,000 compounds were called active. Roughly 100% stayed inconclusive and do not appear here. The rule behind the calls is not given here. Some of the results follow.
# Molecular target: UDP-N-acetylglucosamine--peptide N-acetylglucosaminyltransferase 110 kDa subunit (Homo sapiens) (UniProt O15294)
# Assay: O-Glc NAc Transferase (sOGT)
# Conditions: sOGT fluorescence polarization UDP-GlcNAc probe displacement
# From the text: NIH Molecular Libraries Screening Centers Network [MLSCN]
# NIH Chemical Genomics Center [NCGC]
# Suzanne Walker [Harvard Medical School]
# OGT is the sole enzyme that mediates the attachment of O-GlcNAc groups to serine and threonine residues in the nucleus and cytoplasm of eukaryotic cells, and no specific inhibitors are known. This type of glycosylation is involved in signal transduction and plays a key role in many essential cellular processes. High O-GlcNAc levels have been correlated to insulin resistance and type 2 diabetes. In addition to elucidating the role of O-GlcNAc in cellular processes, inhibitors of OGT might be useful in studying and perhaps treating type 2 diabetes. Since HTS-amenable direct assay for OGT activity is currently unavailable, a simpler substrate-displacement screen was performed. The signal measured is based on the change in fluorescence polarization of a fluorescein-labeled UDP-GlcNAc upon displacement from its complex with OGT. Recombinant truncated version of the enzyme, sOGT, as well as labeled probe, were made available by Suzanne Walker and Benjamin Gross, Harvard Medical School. […]
# Three uL of reagents were dispensed to 1536-well Greiner black plates. […] The plates were incubated for 15 min at room temperature, and then read on ViewLux (Perkin-Elmer) High-throughput CCD imager using fluorescein polarization filter set and 45 seconds exposure time. […]
# Chain of UDP-N-acetylglucosamine--peptide N-acetylglucosaminyltransferase 110 kDa subunit (Homo sapiens) (O15294 whole entry, looked up): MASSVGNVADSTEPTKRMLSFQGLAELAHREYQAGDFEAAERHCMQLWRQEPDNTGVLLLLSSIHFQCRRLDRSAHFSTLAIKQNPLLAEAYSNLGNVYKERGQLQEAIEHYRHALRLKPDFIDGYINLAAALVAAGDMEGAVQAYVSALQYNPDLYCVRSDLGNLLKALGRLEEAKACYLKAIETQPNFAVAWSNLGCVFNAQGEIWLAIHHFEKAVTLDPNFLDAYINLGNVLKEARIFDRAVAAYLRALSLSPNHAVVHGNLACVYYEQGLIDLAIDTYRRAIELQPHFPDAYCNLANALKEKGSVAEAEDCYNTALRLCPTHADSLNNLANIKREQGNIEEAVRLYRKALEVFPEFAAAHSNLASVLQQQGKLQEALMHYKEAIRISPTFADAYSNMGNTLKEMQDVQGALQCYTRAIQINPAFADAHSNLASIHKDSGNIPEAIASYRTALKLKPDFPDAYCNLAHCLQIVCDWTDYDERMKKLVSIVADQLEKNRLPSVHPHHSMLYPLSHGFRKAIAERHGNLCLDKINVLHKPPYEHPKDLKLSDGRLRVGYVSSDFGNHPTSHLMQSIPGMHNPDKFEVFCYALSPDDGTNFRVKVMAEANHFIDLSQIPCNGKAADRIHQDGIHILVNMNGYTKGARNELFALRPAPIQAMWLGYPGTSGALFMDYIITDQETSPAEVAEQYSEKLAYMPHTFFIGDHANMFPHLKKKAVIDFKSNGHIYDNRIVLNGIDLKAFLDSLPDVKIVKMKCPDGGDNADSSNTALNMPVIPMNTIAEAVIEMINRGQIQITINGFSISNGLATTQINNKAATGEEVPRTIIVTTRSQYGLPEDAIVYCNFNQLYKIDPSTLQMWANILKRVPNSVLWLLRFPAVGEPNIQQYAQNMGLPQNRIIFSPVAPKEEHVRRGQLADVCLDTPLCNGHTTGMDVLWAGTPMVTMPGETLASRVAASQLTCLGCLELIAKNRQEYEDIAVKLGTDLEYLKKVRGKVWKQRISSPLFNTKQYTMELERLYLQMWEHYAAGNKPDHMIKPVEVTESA
row,SMILES,Potency
1,O=C1CCCN1CC#CCN1CCCC1,29.9 µM (active)

# From PubChem BioAssay AID447 (National Center for Advancing Translational Sciences (NCATS), 2006)
